Cardiac RTF inh: cardiac RTF calcium desensitization. IANBD-labeled cardiac RTF, Ca2+ fluorescence. inhibition, % at 7.15 µM. 340,000 compounds, 0.12% hits. AID 493244;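 active = inhibition above the mean inhibition of all tested compounds plus 3 SD, cut at about 17% in these data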;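 note: assay run at fixed EC70 calcium of 1.6 mM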
CRFBP-R2 agonist: agonists of human CRF-binding protein/CRF-R2 receptor complex. HEK293 CRF-R2/CRF-BP, calcium dye fluorescence (FLIPR); percent of saturating CRF peptide response. activation, % at 13.2 µM. 350,000 compounds, 0.46% hits. AID 588473;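 active = activation of at least 50%, plus an integration ratio under a set limit after plate pattern correction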;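 note: plate controls were neutral control wells without compound for no effect and CRF at EC100 for full effect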
cardiac RTF act: increases calcium sensitivity of human cardiac regulated thin filaments; P19429+P45379; IANBD-labeled TnC RTF fluorescence at EC20 calcium; 0% EC20 calcium, 100% full calcium; activation, % at 7.2 µM; 340,000 compounds, 0.24% hits; AID 493008;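 active = activation above the mean over all tested compounds plus 3 SD, cut at about 30% in these data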;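 note: rise in fluorescence read as greater calcium sensitivity of cardiac thin filaments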
Myeloid diff 2: compounds promoting myeloid differentiation | 360,000 compounds, 1% hits | calls only at 10 µM | ER-HoxA9 myeloid progenitors, lysozyme-GFP differentiation, flow cytometry;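 active = normalized GFP-positive differentiation at or above the plate's own cutoff, the solvent-only control mean plus 3 SD; inconclusive = no clear call, values can overlap the other calls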;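 note: cells exposed to compound for four days before flow analysis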
CRFBP-R2 block: antagonists of CRF-binding protein/CRF-R2 receptor complex | HEK293 CRF-R2/CRF-BP, CRF-induced calcium fluorescence | inhibition, % at 11.8 µM | 350,000 compounds, 0.59% hits;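 active = inhibition of the ligand-induced calcium signal above about 50% at the single tested concentration, limit read from the data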
Active calls of the source: *; i = inactive; ? = inconclusive; · = not tested or not shown; + = active, no number. This is a sample that favours compounds with a hit; in the whole collection about 2.2% have one here.

SMILES	Cardiac RTF inh	CRFBP-R2 agonist	cardiac RTF act	Myeloid diff 2	CRFBP-R2 block
CCc1nc2ccc(C(=O)NCCCn3ccnc3)cn2c1N(C)Cc1ccc(N(C)C)cc1	·	·	·	i	·
CCCc1nnc(NC(=O)c2cc3ccccc3o2)s1	-25	0	-1	+	-30
COc1ccc(C2C(C(=O)c3cccs3)=C(O)C(=O)N2c2nncs2)cc1 (stereo not drawn)	-56	265*	32*	i	-303
CC[C@]12c3[nH]c4cc(CCC(=O)N(C)C)ccc4c3CCN1C(=O)[C@@H](CC(=O)NCc1ccco1)C[C@@H]2C(=O)N1CCN(C(=O)C2CC2)CC1	-6	0	-5	i	4
O=C(CCN1CCOCC1)c1ccc2c(c1)OCCO2	1	1	4	i	11
Cc1ccc(Sc2ccc(CN3CCCC3)cc2[N+](=O)[O-])cc1	0	-2	2	i	-26
COc1ccccc1CN(C)C(=O)C(c1ccccc1)c1ccccc1	2	-2	-4	i	57*
O=C(COc1ccccc1)N(Cc1cccs1)C1CCS(=O)(=O)C1 (stereo not drawn)	1	-5	5	i	-14
CC1C(=O)N(Cc2cn(Cc3ccco3)nn2)CCS(=O)(=O)N1Cc1ccc(-c2cccc(N(C)C)c2)cc1 (stereo not drawn)	·	-2	·	i	-3
O=C(COc1ccc(F)cc1)N(Cc1cccs1)C1CCS(=O)(=O)C1 (stereo not drawn)	0	66*	-2	i	-62
O=c1oc(-c2ccco2)nc2sc3c(c12)CCCC3	-1	1	-5	i	52*
CC(OC(=O)C1CC1)C(=O)Nc1ncc(Cl)cc1Cl (stereo not drawn)	-4	0	3	i	-7
O=C(c1ccccc1C(=O)N1CCN(c2ccccc2)CC1)N1CCN(c2ccccc2)CC1	-15	47	32*	i	-34
CC(C)CC(=O)Nc1ccc(C(=O)COC(=O)Cc2n[nH]c(=O)c3ccccc23)cc1	-3	51*	-1	i	-20
CC(/C=C/c1ccccc1)=N/NC(=O)CNC(=O)c1ccc2c(c1)OCO2	7	0	-4	i	72*
CN(C)CCCNCCCNC(=O)c1ccncc1	-13	0	3	+	23
CCOc1ccc2c(c1)/C(=N/N1C(=O)c3ccccc3C1=O)C(=O)N2	6	0	-5	i	105*
Cc1cnc(C(=O)OC(C)C(=O)NCc2ccccc2)cn1 (stereo not drawn)	7	1	-3	i	-2
COc1cc(/C=C2\C(=O)N(c3ccc(NC(C)=O)cc3)N=C2c2ccccc2)ccc1O	0	0	-2	i	68*
C#CCOCCOCCOCCNc1nc(N2CCN(C(=O)[C@H](CCCN=C(N)N)n3cc(C(N)[C@@H](C)CC)nn3)CC2)nc(N2CCN(C(=O)[C@H](CCC(=O)O)n3cc([C@@H](N)CC(N)=O)nn3)CC2)n1 (stereo partly drawn)	-3	-1	-11	+	-34
O=C(NCc1ccccn1)c1ccccc1OCc1ccc(Cl)cc1Cl	-9	0	-4	i	-10
O=[N+]([O-])c1ccc(O)c(Nc2ncnc3ccccc23)c1	-15	42	4	i	63*
Nn1c(SCC(=O)Nc2ccc(F)cc2)nnc1-c1cccnc1	-9	-2	2	i	6
Cc1ccc(NC(=O)CCNC(=O)c2ccccc2Cl)cc1S(=O)(=O)N1CCCCCC1	1	-2	1	i	1
Cc1ccc(-n2nc(C(=O)NN)c(C)c(C#N)c2=O)cc1Cl	3	0	-2	i	9
SMILES	Cardiac RTF inh	CRFBP-R2 agonist	cardiac RTF act	Myeloid diff 2	CRFBP-R2 block
O=C(Cc1c[nH]c2ccccc12)N1CCN(S(=O)(=O)c2cccc(Cl)c2Cl)CC1	-6	-2	-4	i	5
CC(=O)Nc1ccc(OCCC[n+]2ccccc2)cc1	-4	1	-9	i	7
CC(C)N(C(=O)[C@H]1C[C@H](CC(=O)NCCCN(C)C)C(=O)N2CCc3c([nH]c4cc(-c5ccco5)ccc34)[C@]12C)C(C)C	-2	-1	-6	i	4
CC(=O)c1sc(NC(=O)CCS(=O)(=O)c2ccc(Cl)cc2)nc1C	-26	-1	-3	i	62*
Cc1cc(C)n(CCOc2ccc(Br)cc2)n1	-26	-1	1	i	6
O=C(C[C@H]1C(=O)N(CCc2ccccc2)C[C@@H]1c1ccccc1)Nc1ccccc1	·	0	·	i	7
COC(=O)C1CCN(C(=O)COC(=O)c2cc([N+](=O)[O-])ccc2N2CCOCC2)CC1	-3	0	-1	i	105*
CC(=O)OCCNc1cc(Sc2nc3ccccc3[nH]2)c2nonc2c1[N+](=O)[O-]	-2	-4	-6	+	46
O=C(CCc1ccc(S(=O)(=O)N2CCOCC2)cc1)N/N=C/c1ccc(O)c(O)c1O	-6	5	5	i	-5
CC(NC(=O)CN1CCC(C(N)=O)CC1)c1ccccc1 (stereo not drawn)	-3	4	48*	i	-6
CC(C)=CCN1CCNC(=O)C1CC(=O)NCc1nc(C)c(C)s1 (stereo not drawn)	-2	2	-6	i	13
N#C/C(=C\c1ccc(Cl)cc1)c1nc(-c2ccco2)cs1	-11	-2	0	+	22
COC(=O)CSc1nn(-c2ccc(F)cc2)c(=S)s1	-4	-10	1	i	51*
CCC(C)[C@H](NC(=O)[C@@H]1Cc2ccccc2CN1C(=O)OC(C)(C)C)C(=O)NCC1CCC(C(=O)O)CC1 (stereo partly drawn)	-2	-3	3	i	81*
COc1cccc(C(O)c2nc(-c3ccccc3OC)cs2)c1 (stereo not drawn)	·	·	·	i	·
COc1ccccc1CCc1nnc(N)s1	-2	-1	-1	i	-3
Cn1c(-c2ccc(-c3ccccc3)cc2)c[nH]c1=S	6	0	9	i	108*
CCO[C@@H]1OC(C(=O)NCc2ccccc2)=C[C@H](C2CC2)[C@H]1CCCO	9	-3	1	i	-2
CC(C)(C)NC(=O)/C(=C/c1ccccc1F)NC(=O)c1ccc([N+](=O)[O-])cc1	-4	-1	-3	i	52*
CCN(C(=O)COC(=O)c1cc2ccccc2cc1O)C1CCS(=O)(=O)C1 (stereo not drawn)	-5	0	1	i	-9
N#CCSc1nc2sccc2c(=O)n1-c1ccccc1	8	0	-2	i	74*
N=C1c2ccccc2CN1c1ccc(S(=O)(=O)N2CCCCC2)cc1	-3	2	18	+	-4
CN(C)NC(=S)Nc1ccc(Cl)cc1	0	-1	2	i	15
CC(=O)Nc1cc(-c2ccc(N3CCN(C)CC3)cc2)cn2c(-c3ccccc3)cnc12	·	·	·	i	·
COc1cc(/C=C(\C#N)C(=O)Nc2ccc3c(c2)OCCO3)ccc1O	-6	11	0	i	73*
CC(=O)C1=C(O)C(=O)N(Cc2ccccc2)C1c1ccc(F)cc1 (stereo not drawn)	2	0	-2	i	56*
O=C(O)c1cc(Cl)ccc1-c1ccc(/C=C/c2cc(C(F)(F)F)[nH]c(=O)n2)o1	i	205*	448*	i	-52

High-throughput results (PubChem BioAssay)
